Source: PubChem BioAssay
A selection: hits, their analogues and other compounds. The true share with any hit is near 12%.
HP1b binding inh = HP1-beta chromodomain-methylated histone interaction inhibition. AID 540317. Potency, µM (highest dose often 114 µM), hits mostly inhibitors. hit rate 0.56% among 390,000. AlphaScreen HP1-beta / biotin-H3K9me3 peptide binding. P83916; also: nearly all actives have a fitted effect of over 70% in size
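AlphaScreen: HP1-beta (50 nM) preformed 30 min with biotin-H3(1-18)K9me3 peptide (50 nM) in PBS pH 7.4, 0.01% Tween-20. Compound added for 30 min at RT, then streptavidin donor/nickel chelate acceptor beads (10 ug/mL) for 30 min.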
BAZ2B block = inhibitors of human BAZ2B bromodomain. Q9UIF8. AlphaScreen BAZ2B-H3K14Ac peptide displacement. Potency, µM (doses to about 114 µM), hits mostly inhibitors. hit rate 4.4% among 360,000; also: nearly all actives have a fitted effect of over 60% in size
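AlphaScreen displacement of biotin-H3(5-23)K14Ac peptide (50 nM final) from BAZ2B (50 nM final) in PBS pH 7.4, 0.01% Tween-20; complex preformed 30 min RT, then compounds (top 110 uM) 30 min RT, beads 20 min dark.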
Sfp PPTase inh = blocks B. subtilis Sfp PPTase activity; Q9F4F7; Biochemical Sfp PPTase activity, qHTS; Potency, µM, hits mostly inhibitors; hit rate 3.5% among 310,000;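 also: the enzyme is Sfp with the accession as filed and its product quenches rhodamine fluorescence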
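Fluorescence-quenching assay with 15 nM Sfp, 5 uM rhodamine-CoA and 12.5 uM BHQ-2-labelled ybbR peptide in pH 7.6 Hepes/MgCl2 buffer. Enzyme was pre-incubated with compound for 15 min at room temperature. Rate was taken from the 30-min fluorescence change (525/598 nm).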
JMJD2A Tudor inh = inhibitors of human JMJD2A Tudor domain | AlphaScreen JMJD2A-Tudor / H3K4me3 peptide binding | Potency, µM (top dose mostly 114 µM), actives largely listed as inhibitors | hit rate 4.4% among 390,000; also: nearly all actives have a fitted effect of over 50% in size
G9a block = inhibitors of human histone lysine methyltransferase G9a; G9a H3K9 monomethylation, AlphaScreen, 2 h; Potency, µM (top dose mostly 102 µM), hits mostly inhibitors; AID 504332; Q96KQ7; hit rate 8.8% among 350,000; also: nearly all actives have a fitted effect of over 75% in size
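Readings reflect AlphaScreen signal from monomethyl-H3K9 antibody detection. HMT at 20 nM; substrate b-H3K9 500 nM; cofactor SAM 20 uM; 2 h RT reaction; compounds tested as titrations in qHTS with 15 min preincubation.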
A number is an active result; - = inactive; ? = inconclusive; . = not tested or not shown; ! = not active in a repeat; [ ] = another dose, or the depositor's remark. Calls follow the shape of the dose curve; as a rule, active = well fitted curve in the direction sought with a large enough effect; inconclusive = small, poorly fitted or top-dose-only effect, or another doubt; inactive = no such curve, though single readings can be large; an effect the other way counts as inactive or inconclusive.

SMILES	HP1b binding inh	BAZ2B block	Sfp PPTase inh	JMJD2A Tudor inh	G9a block
CC(OC(=O)Cn1[nH]c(=O)c2ccccc2c1=O)C(=O)Nc1ccccc1[N+](=O)[O-] (stereo unspecified)	-	-	.	-	-[2.33 µM]
N[C@@H](Cc1ccccc1)C(=O)N1CCC(C(=O)N[C@@H](CCC(=O)O)C(=O)O)CC1	-	-	-	17.8µM	79.4µM
C#CCOCCOCCOCCNc1nc(N2CCN(C(=O)[C@H](Cc3ccc(O)cc3)n3cc([C@@H](N)CC(C)C)nn3)CC2)nc(N2CCN(C(=O)[C@H](Cc3cc4ccccc4[nH]3)n3cc([C@@H](N)CC(C)C)nn3)CC2)n1	-	25µM	-	10µM	-[12.7 µM]
COc1ccc(N2CCN(C(=O)CSc3nc4c(c(=O)n(C)c(=O)n4C)n3C(C)C)CC2)cc1	-	-	-	-	50µM
Cc1cccc(C(=O)NCC(=O)OC(C(=O)Nc2cc(C(F)(F)F)ccc2Cl)c2ccccc2)c1 (stereo unspecified)	.	.	.	-	.
CC(O)CSc1nc2c(c(=O)[nH]c(=O)n2C)n1CC(O)COc1ccccc1 (stereo unspecified)	-	-	-	-	11.2µM
COc1ccc(N2CCN(C(=O)CCC(=O)NNc3nc4ccccc4c4nc(C)nn34)CC2)cc1	-	-	-	-	22µM
COC(=O)c1sccc1S(=O)(=O)N1CCN(c2ccc(C)cc2C)CC1	-	-	.	-	-
CC12CCC=CC1C(c1ccc(F)c(Br)c1)N(Cc1ccccc1)C2=O (stereo unspecified)	-	.	-	-	.
COc1ccc(-c2sc3ccccc3c2C#Cc2cncn2C)cc1	-	.	.	?	.
CCOc1ccccc1CNS(=O)(=O)c1cnc(N)nc1	-	-	.	-	-
COc1ccc2c(COC(=O)CNS(=O)(=O)c3ccc(C)c(C)c3)cc(=O)oc2c1	-	-	.	-	?
Cc1ccc2nc(CN3CCN(C(=O)Nc4ccc(F)cc4)CC3)oc2c1	-	-	.	-	-
N#CC1=C2SCCN2C(=O)C(C#N)C12CCCCC2 (stereo unspecified)	-	-	-	-	22µM
CCN1C(=O)C(NC(C)=O)c2cc(Br)ccc21 (stereo unspecified)	-	-	-	-	-
NCCC[C@@H](CC(=O)N[C@@H]1CCCC[C@H]1C(=O)N[C@H](CC(=O)N[C@@H](CCC(=O)O)CC(=O)O)Cc1c[nH]c2ccccc12)NC(=O)C[C@H](CO)NC(=O)[C@@H]1CNCC[C@H]1N	.	.	-	.	.
Cc1c(NC(=O)c2ccc(Cl)cc2)cc(C(C)C)c(O)c1S(=O)(=O)c1ccc(Cl)cc1	-	-	.	-	-
CCOc1ccccc1OCC(=O)Nc1cccc(S(=O)(=O)NC2=NCCCCC2)c1	-	-	.	-	-[12.7 µM]
COc1ccc(CSc2nnc3[nH]c(=O)cc(N)n23)cc1	-	-	?	-[11.4 µM]	35µM
Cc1cc(OCCCCCn2ccnc2)cc(C)c1Cl	-	?	-	?	-
CC(NC(=O)COC(=O)CCC(=O)c1ccc(F)cc1)c1ccccc1 (stereo unspecified)	-	.	.	-	.
N#CC(C#N)=C1C=CC=CN1/C(=C\c1ccccc1Cl)C(=O)c1ccccc1	?	?	?	50µM	14µM
Cc1cc(C2=NNC(=NC3CC3)SC2)c(C)n1Cc1ccco1	-	?	?	?	25.1µM
CC(NC(=O)c1ccccc1)c1nc2ccccc2n1Cc1ccccc1F (stereo unspecified)	.	-	-	.	50.1µM
CCCN1Cc2cccc(C(=O)Nc3ccc4c(c3)OCO4)c2C1=O	-	?	-	-	-[12.7 µM]
SMILES	HP1b binding inh	BAZ2B block	Sfp PPTase inh	JMJD2A Tudor inh	G9a block
CSc1ccc(COC(=O)c2cc([N+](=O)[O-])ccc2N2CCOCC2)cc1	?	-	.	?	44.7µM
O=C(O)CCCn1cc(NC(=O)COc2ccccc2F)cn1	-	-	-	79µM!	-
CC(C)c1onc(C(=O)NCCc2ccccc2)c1[N+](=O)[O-]	-	-	-	-	50µM
S=c1[nH]nc(Cc2ccccc2)n1Cc1ccco1	-	-	-	4µM	?
COc1ccc(CN2CCc3cc(OC)c(OC)cc3C2)cc1O	?	?	-	44.7µM	-
Cc1ccc2c(CSc3nnc(C4CC4)n3N)cc(=O)oc2c1C	-	.	-	-	-
N#CC1=C(N)OC2=C(CC/C2=C\c2ccccc2Cl)C1c1ccccc1Cl (stereo unspecified)	-	?	-	?	22.4µM
O=C(Nc1ccccc1F)c1oc2ccccc2c1NC(=O)C12CC3CC(CC(C3)C1)C2	-	-	.	-	-
COc1cc(/C=C2\SC(=O)N(Cc3ccc(Cl)cc3)C2=O)cc([N+](=O)[O-])c1O	12.6µM	15.8µM	-	8.91µM	-
COc1ccc(-n2nnc3c(=O)n(CC(=O)Nc4ccc5c(c4)OCCO5)cnc32)cc1OC	-	-	-	-	-
NC(Cc1ccccc1)C(O)c1ccco1 (stereo unspecified)	-	.	-	-	.
